# Measurements taken from article PMC7862700, “An all-to-all approach to the identification of sequence-specific readers for epigenetic DNA modifications on cytosine”.
# Assays:
# Experiment in all cases: DAPPL (digital affinity profiling via proximity ligation, sequencing); 10 mM Tris-HCl pH 7.5, 50 mM NaCl, 1 mM DTT, 4% glycerol, room temperature, 30 min; GST-TFs on glutathione beads, 16-mer random dsDNA library, 0.1% formaldehyde crosslink after washing; high values mean tight binding
# Conditions in all cases: protein: recombinant; tags: N-terminal GST; dsDNA, one strand shown
# FLI1 = molecular target: T1, FLI1 (Homo sapiens, UniProt Q01543 1-452)
# T1 sequence: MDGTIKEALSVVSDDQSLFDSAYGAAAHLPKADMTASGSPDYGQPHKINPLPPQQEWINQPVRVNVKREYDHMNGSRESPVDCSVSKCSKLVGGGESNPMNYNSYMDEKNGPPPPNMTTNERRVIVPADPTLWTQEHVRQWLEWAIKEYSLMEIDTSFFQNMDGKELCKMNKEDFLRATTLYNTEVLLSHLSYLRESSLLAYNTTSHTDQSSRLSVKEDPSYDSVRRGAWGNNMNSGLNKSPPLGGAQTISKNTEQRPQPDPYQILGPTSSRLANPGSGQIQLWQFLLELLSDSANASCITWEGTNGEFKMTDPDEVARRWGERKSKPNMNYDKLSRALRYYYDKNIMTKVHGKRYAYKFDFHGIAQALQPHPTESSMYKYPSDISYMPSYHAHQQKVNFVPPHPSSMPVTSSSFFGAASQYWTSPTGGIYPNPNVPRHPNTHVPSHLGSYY
# In short: (§1)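 Pools were built from human transcription factors expressed in yeast as GST fusions, captured on glutathione beads and DNA-barcoded, along with a tag-only sample. Incubation with 200 nmole of a 16-mer random double-stranded DNA library lasted 30 min at room temperature in Tris/NaCl/DTT/glycerol buffer, and was followed by washing, 0.1% formaldehyde crosslinking, proximity ligation, PCR amplification and Illumina NextSeq500 sequencing. Binding signal is the quotient of each hexamer's read frequency for a factor and its frequency for the tag-only sample.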
# ELK1 = molecular target: T2, ELK1 (Homo sapiens, UniProt P19419 1-428)
# T2 sequence: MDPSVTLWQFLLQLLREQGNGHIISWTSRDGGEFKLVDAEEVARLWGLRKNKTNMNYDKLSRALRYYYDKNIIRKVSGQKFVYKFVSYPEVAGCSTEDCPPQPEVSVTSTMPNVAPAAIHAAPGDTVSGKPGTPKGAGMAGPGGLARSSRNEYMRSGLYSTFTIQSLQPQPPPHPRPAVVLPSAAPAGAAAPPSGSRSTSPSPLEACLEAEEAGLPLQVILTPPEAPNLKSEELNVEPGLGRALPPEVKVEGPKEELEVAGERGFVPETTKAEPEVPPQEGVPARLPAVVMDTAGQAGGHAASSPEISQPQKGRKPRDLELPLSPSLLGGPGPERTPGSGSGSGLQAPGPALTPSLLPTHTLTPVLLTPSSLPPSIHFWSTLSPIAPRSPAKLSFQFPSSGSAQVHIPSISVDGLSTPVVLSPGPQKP
# In short: as §1
# GABPA = molecular target: T3, GABPA (Homo sapiens, UniProt Q06546 1-454)
# T3 sequence: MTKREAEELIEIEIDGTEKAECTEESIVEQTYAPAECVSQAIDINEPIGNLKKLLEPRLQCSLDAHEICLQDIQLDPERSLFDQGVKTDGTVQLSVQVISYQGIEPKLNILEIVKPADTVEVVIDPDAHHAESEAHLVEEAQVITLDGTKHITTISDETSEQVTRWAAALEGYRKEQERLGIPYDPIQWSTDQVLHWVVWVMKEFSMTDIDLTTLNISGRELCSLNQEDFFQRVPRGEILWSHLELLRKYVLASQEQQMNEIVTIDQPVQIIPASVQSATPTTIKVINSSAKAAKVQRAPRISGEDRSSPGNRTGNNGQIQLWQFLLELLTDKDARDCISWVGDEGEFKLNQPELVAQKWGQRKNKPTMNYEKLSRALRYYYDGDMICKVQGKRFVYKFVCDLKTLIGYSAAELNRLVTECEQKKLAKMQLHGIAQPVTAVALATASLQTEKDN
# In short: as §1
# ERG = molecular target: T4, ERG (Homo sapiens, UniProt P11308 1-479)
# T4 sequence: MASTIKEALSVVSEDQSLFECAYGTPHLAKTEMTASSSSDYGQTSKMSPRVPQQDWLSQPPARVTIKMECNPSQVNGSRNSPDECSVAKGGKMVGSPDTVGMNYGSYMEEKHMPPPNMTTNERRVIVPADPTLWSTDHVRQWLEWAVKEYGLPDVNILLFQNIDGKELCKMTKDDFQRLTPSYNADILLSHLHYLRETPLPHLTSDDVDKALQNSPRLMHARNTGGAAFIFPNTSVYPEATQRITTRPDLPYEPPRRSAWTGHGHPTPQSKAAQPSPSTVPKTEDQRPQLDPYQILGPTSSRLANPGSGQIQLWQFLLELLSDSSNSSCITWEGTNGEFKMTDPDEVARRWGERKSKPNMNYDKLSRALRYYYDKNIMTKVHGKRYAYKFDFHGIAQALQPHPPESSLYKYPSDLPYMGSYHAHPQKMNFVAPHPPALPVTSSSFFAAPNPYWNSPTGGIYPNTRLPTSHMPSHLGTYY
# In short: as §1
# ELF1 = ELF1 (Homo sapiens, UniProt P32519 1-619)
# Chain of ELF1 (P32519 whole entry): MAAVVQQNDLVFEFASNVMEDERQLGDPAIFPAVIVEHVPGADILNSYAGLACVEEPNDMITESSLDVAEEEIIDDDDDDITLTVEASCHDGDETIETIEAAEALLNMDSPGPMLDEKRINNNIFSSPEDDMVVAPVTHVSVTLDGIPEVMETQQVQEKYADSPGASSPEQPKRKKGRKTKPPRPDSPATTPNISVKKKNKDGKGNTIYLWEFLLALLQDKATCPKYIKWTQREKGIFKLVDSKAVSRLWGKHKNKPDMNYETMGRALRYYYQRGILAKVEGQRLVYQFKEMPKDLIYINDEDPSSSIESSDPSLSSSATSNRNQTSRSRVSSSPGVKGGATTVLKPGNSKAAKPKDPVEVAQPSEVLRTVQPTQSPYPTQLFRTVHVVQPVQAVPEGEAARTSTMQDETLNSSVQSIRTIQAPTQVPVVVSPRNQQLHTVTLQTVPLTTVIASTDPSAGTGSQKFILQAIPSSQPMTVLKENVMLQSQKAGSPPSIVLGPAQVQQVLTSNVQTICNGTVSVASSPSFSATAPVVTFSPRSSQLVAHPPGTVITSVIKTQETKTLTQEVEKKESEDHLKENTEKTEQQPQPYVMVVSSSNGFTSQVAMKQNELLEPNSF
# In short: as §1
# EHF = molecular target: T5, EHF (Homo sapiens, UniProt Q9NZC4 1-300)
# T5 sequence: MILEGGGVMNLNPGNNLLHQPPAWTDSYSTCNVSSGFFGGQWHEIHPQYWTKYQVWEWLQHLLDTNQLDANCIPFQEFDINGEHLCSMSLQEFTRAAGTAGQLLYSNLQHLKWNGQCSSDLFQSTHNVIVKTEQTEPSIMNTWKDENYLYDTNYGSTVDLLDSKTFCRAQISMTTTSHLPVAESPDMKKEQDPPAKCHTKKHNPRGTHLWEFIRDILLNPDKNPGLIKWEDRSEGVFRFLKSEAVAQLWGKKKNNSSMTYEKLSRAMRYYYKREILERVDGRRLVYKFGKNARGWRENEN
# In short: as §1
# SPI1 = SPI1 (Homo sapiens, UniProt P17947 1-270)
# In short: as §1
# SPIB = SPIB (Homo sapiens, UniProt Q01892 1-262)
# Chain of SPIB (Q01892 whole entry): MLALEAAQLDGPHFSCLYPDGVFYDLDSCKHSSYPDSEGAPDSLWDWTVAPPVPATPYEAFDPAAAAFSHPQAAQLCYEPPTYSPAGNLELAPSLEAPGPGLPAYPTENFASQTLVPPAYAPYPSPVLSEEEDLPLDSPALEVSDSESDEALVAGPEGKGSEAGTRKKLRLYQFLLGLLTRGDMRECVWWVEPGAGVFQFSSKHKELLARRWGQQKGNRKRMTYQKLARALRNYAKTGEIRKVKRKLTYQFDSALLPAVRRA
# In short: as §1
# ELK3 = molecular target: T6, ELK3 (Homo sapiens, UniProt P41970 1-407)
# T6 sequence: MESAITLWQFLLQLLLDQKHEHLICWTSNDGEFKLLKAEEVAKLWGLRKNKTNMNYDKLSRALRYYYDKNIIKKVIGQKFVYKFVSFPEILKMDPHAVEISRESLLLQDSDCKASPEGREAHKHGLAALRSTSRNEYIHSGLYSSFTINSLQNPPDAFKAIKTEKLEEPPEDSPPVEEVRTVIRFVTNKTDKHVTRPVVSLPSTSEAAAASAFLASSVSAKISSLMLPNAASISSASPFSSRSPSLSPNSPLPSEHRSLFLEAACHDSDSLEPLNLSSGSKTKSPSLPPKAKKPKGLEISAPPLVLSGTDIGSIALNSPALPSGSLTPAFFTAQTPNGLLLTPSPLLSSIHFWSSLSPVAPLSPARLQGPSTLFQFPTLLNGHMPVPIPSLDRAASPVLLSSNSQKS
# In short: as §1
sequence,measurement,setting,value
GAAGTA,binding signal,FLI1,"1.88 fold enrichment (6-mer frequency, TF over GST control)"
same,binding signal,ELK1,"2.23 fold enrichment (6-mer frequency, TF over GST control)"
same,binding signal,GABPA,"1.68 fold enrichment (6-mer frequency, TF over GST control)"
same,binding signal,ERG,"2.03 fold enrichment (6-mer frequency, TF over GST control)"
same,binding signal,ELF1,"1.84 fold enrichment (6-mer frequency, TF over GST control)"
same,binding signal,EHF,"2.13 fold enrichment (6-mer frequency, TF over GST control)"
same,binding signal,SPI1,"2.32 fold enrichment (6-mer frequency, TF over GST control)"
same,binding signal,SPIB,"1.95 fold enrichment (6-mer frequency, TF over GST control)"
same,binding signal,ELK3,"2.1 fold enrichment (6-mer frequency, TF over GST control)"
